From PubChem
Shown are actives, neighbours in structure and some others; about 1.3% of the full set was active somewhere.
Fam108B inh – Fam108B inhibition, counter-screen for RBBP9 inhibitors; inhibition, % at 9.51 µM; 300,000 compounds, 0.33% hits; recombinant Fam108B, FP-Rh probe fluorescence polarization; AID 1947;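 active means inhibition above the screen mean inhibition plus 3 SD, computed separately per campaign, cut at about 18% in these data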;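 further: inhibitors lower polarization as less probe binds the enzyme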
PREPL inhibitor – inhibitors of human prolyl oligopeptidase-like enzyme PREPL | recombinant PREPL, fluorescence polarization activity-based probe | inhibition, % at 5.96 µM | 320,000 compounds, 0.68% hits | AID 2751
PME-1 inh – blocks human protein phosphatase methylesterase 1; Q9Y570; recombinant PME-1, FP-Rh probe fluorescence polarization; inhibition, % at 5.9 µM; 320,000 compounds, 0.53% hits; AID 2130;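 active means inhibition above the campaign mean of all compounds plus 3 SD, cut at about 26% in these data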;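 further: competitive labeling of PME-1 active site by serine hydrolase directed probe; inhibitors block probe labeling so polarization falls and inhibition rises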
Target sequence (Q9Y570 whole entry, looked up): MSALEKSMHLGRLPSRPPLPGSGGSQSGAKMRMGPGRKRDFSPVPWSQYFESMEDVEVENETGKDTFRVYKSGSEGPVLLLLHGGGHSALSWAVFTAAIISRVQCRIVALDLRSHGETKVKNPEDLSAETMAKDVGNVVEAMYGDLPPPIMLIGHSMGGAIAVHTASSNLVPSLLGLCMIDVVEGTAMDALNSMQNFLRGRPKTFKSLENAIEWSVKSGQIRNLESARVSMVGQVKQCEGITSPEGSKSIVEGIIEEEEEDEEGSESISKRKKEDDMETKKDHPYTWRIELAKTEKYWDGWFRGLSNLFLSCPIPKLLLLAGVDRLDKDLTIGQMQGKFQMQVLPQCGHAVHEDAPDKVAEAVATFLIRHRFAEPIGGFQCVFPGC
LYPLA1 inh – counter-screen for PME1 inhibitors: inhibitors of human LYPLA1 | recombinant LYPLA1, FP-Rh probe fluorescence polarization | inhibition, % at 5.9 µM | 320,000 compounds, 0.16% hits | AID 2174;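 active means inhibition above the mean of all tested compounds plus 3 SD, set per campaign, cut at about 14% in these data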;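 further: inhibitors block serine hydrolase probe labeling of LYPLA1 so polarization falls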
LYPLA2 inh – counter-screen for PME1 inhibitors: inhibitors of human LYPLA2. O95372. recombinant LYPLA2, FP-Rh probe fluorescence polarization. inhibition, % at 5.9 µM. 320,000 compounds, 0.38% hits;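 active means inhibition above the screen-wide mean plus 3 SD, limit set per campaign, cut at about 26% in these data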
PREPL confirm – confirmation of human PREPL enzyme inhibitors | AID 2803 | shares compounds with PREPL inhibitor | recombinant PREPL, fluorescence polarization activity probe | inhibition, % at 5.96 µM | 2,000 compounds, 67% hits
A number is an active result; . = inactive; / = no result given. Unless noted, no stated cut-off is given here; in the data, active means inhibition above about 43%; inactive means the rest.

SMILES	Fam108B inh	PREPL inhibitor	PME-1 inh	LYPLA1 inh	LYPLA2 inh	PREPL confirm
COc1ccc(CNc2nc3ccc(C)cc3s2)c(OC)c1OC	.	.	.	.	.	/
CCOc1cccc(C(=O)Nc2ccc3c(c2)OCCO3)c1	.	.	.	.	.	/
COc1cc2c(cc1NC(=S)Nc1ccccc1C)oc1ccccc12	.	.	.	.	.	/
Fc1ccccc1Cc1noc(CN(Cc2ccccn2)CC2CCCO2)n1 (centres undefined)	.	50.8	.	.	.	.
CC(C)(C)C(=O)Nc1ccc(Cc2ccncc2)cc1	.	.	.	.	.	/
Cc1c(C(=O)N2CCN(c3ccccn3)CC2)sc2ncnc(N3CCN(c4ccccc4)CC3)c12	.	44	.	.	.	.
COc1cc(/C=C2\C(=N)N3N=C(S(C)(=O)=O)SC3=NC2=O)ccc1OC(=O)c1ccco1	.	61	.	.	.	85
COc1cccc(CN2CC(C(=O)N3CCCO3)CCC2=O)c1 (centres undefined)	.	.	.	.	.	/
CC(C)CNC(=O)c1cc(=O)[nH]c2ccc(S(=O)(=O)Nc3ccc(F)cc3)cc12	.	.	.	.	.	/
COC(CNC(=O)c1cn(C)c2ccc(S(=O)(=O)N(C)C3CCCCC3)cc2c1=O)OC	.	.	.	.	.	/
O=C(C1CCCN(S(=O)(=O)c2cccc3nonc23)C1)N1CCN(c2cccc(Cl)c2)CC1 (centres undefined)	.	.	.	.	.	/
COc1ccc(CCNC(=O)c2cc3c(=O)n4ccccc4nc3n(CCCN3CCOCC3)c2=N)cc1	.	58.4	.	.	.	51.9
COc1cc(-c2nnc(-c3ccncc3)o2)ccc1OCc1ccccc1	.	44.4	.	.	.	.
N#C/C(=C\c1cccnc1)c1nc2ccccc2[nH]1	.	56.1	.	.	.	.
Cc1ccc2nc3c(cc(C(=O)NCCc4ccccc4)c(=N)n3CCCN3CCOCC3)c(=O)n2c1	.	52.5	.	.	.	56.4
O=C(CP(=O)(c1ccccc1)c1ccccc1)Nc1nc2ccccc2s1	.	50	.	.	.	.
N#CC1=C(N)N(c2ccccc2)C(c2ccccc2)C1(C#N)C#N (centres undefined)	.	45.8	.	.	.	.
CNC(=O)N(O)C1N(/N=C/c2c(F)cccc2Cl)C(=S)SC1(C)C (centres undefined)	.	.	.	.	.	/
Cc1ccc(CNc2ccc3c(c2)ncn3C(C)(C)C)cc1	.	49	.	.	.	46
Cc1ccc(S(=O)(=O)N2CCCC2)cc1C(=O)NCCOc1ccccc1	/	.	.	.	.	/
COc1cc(/C=N/NC(=O)Cc2ccccc2)cc([N+](=O)[O-])c1O	.	.	.	.	.	/
CCCCCCCCCCC[N+](C)(C)CC/C=C1/c2ccccc2Sc2ccc(Cl)cc21	.	45	.	.	.	.
O=C(/C=C/c1cccc([N+](=O)[O-])c1)NCCSc1ccccc1	.	46.2	.	.	.	.
CCOc1cc(/C=C2\C(=N)N3N=C(S(=O)(=O)CC)SC3=NC2=O)ccc1OC(=O)c1ccco1	.	.	.	.	.	/
O=C(COC(=O)CNC(=O)c1ccccc1)Nc1ccc(Cl)cn1	/	45	/	/	/	.
COC(=O)[C@H](CC(C)C)NC(=O)c1cc2c(cn1)[nH]c1ccccc12	.	.	.	.	.	/
Nc1nn(-c2ccccc2)c(N)c1N=Nc1cccc(F)c1	.	65	.	.	.	60
